Assay outcomes from PubChem BioAssay.
Shown are actives, neighbours in structure and some others; about 1.8% of the full set was active somewhere.
Neddylation inh: cullin neddylation inhibition; P61081+Q13564; TR-FRET cullin neddylation, biochemical; inhibition, % at 25 µM; 0.58% of 360,000 active; in the data active = inhibition above about 36%
HDAC3 inhib: inhibitors of human histone deacetylase 3. O15379. recombinant HDAC3, fluorogenic peptide/trypsin coupled, fluorescence. inhibition, % at 8.3 µM. 0.15% of 320,000 active. AID 2718; in the data active = inhibition above about 26%, passing the limit was not always enough
Target sequence (O15379 whole entry, looked up): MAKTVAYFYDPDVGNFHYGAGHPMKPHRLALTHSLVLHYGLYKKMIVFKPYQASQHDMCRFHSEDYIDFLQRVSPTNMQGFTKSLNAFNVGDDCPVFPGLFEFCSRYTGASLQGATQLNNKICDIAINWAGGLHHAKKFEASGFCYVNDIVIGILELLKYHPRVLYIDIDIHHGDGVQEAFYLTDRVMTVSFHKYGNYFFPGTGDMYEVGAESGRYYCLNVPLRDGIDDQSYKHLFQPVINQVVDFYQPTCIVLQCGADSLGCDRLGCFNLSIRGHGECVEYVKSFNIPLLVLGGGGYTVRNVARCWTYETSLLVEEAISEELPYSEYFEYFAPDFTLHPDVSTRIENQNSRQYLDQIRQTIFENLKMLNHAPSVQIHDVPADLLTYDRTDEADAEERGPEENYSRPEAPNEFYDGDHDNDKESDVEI
Cardio protect: protects H9c2 cardiomyocytes from peroxide injury | H2O2 injury protection, ATPLite, 2 h | protection from H2O2 cell death, % at 20 µM | 0.63% of 360,000 active | AID 588492;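 active = compounds giving at least 50% protection of heart cells from peroxide-induced death in the single-dose screen, raw or plate-pattern-corrected value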
GRK2 inh: human GRK2 inhibition via aptamer displacement. inhibition of aptamer binding, % at 10 µM. P25098. 0.59% of 330,000 active. bead flow cytometry, FAM-aptamer displacement from GRK2;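 active = inhibition of aptamer binding above 40%, roughly 3 SD of noise, on plates passing a quality check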;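 also: median bead fluorescence of bound FAM aptamer so fluorescent compounds give negative values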
GRK2 inh confirm: confirmation of human GRK2 inhibitors displacing RNA aptamer | shares compounds with GRK2 inh | bead-bound GRK2, FAM-aptamer displacement, flow cytometry | aptamer displacement, % at 10 µM | 4% of 2,000 active | AID 504451;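 active = aptamer displacement above 40%, near three times the noise of non-fluorescent compounds, on plates passing quality checks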;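 also: negative values mostly reflect intrinsic compound fluorescence rather than true enhancement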
FAM quench CP1: aptamer fluorescence quenching in GRK2 counter-screen; shares compounds with GRK2 inh; Carboxyfluorescein RNA aptamer on beads, flow cytometry quenching; hits give low values; fluorescence response (% of DMSO), % at 10 µM; 2,000 tested, under 10 active;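 active = compounds that quench the bead-bound fluorescent RNA probe, cutting fluorescence to under half of the solvent control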;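 also: counterscreen run without GRK2 so only probe quenching by compound is measured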
GRK2 CP2: human GRK2 inhibition confirmation, cherry pick 2. bead-bound GRK2, FAM-aptamer displacement, flow cytometry. 360 tested, under 10 active. AID 504782. inhibition of aptamer binding, % at 10 µM. shares compounds with GRK2 inh;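 active = inhibition of aptamer binding above 40%, about triple the noise seen with nonglowing compounds, on plates passing quality control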;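 also: negative values mostly come from compounds that fluoresce themselves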
FAM quench SP: counter-screen for GRK2 binding hits: quenchers of fluorescent RNA aptamer. fluorescence response vs DMSO, % at 10 µM. 360 tested, under 10 active. AID 588494. carboxyfluorescein RNA aptamer beads, flow cytometry quenching; hits give low values. shares compounds with GRK2 inh;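 active = response vs DMSO under 50%, meaning signal dropped by over half, treated as fluorescence quencher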;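 also: labelled aptamer on streptavidin beads without GRK2 as a quench counter-screen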
Numbers stand for hits; – = inactive; · = no result shown.

SMILES	Neddylation inh	HDAC3 inhib	Cardio protect	GRK2 inh	GRK2 inh confirm	FAM quench CP1	others
COCCn1c(=O)[nH]c2cc(C(=O)Nc3ccc(OC)c(Cl)c3)ccc2c1=O	–	–	–	57.0	–	–
Cn1cc(S(=O)(=O)N2CCOCC2)cc1C(=O)NCc1ccccc1Cl	–	–	–	–	–	–
CN(Cc1nc(-c2cccnc2)no1)S(=O)(=O)c1ccccc1	–	–	–	–	·	·
O=C(NCc1ccccc1Cl)c1ccc(NC2=NC3CS(=O)(=O)CC3S2)cc1 (stereo unspecified)	–	·	–	–	·	·
COc1ccc(N(CC(=O)NC2CCCC2)S(=O)(=O)c2c(C)[nH]c(=O)[nH]c2=O)cc1	–	–	–	–	–	–
CC1(C(=O)NCCC#N)CCN1C(=O)c1ccccc1CCc1ccccc1 (stereo unspecified)	–	·	–	·	·	·
COc1ccc(C(=O)COC(=O)COc2cc(C)cc(C)c2)cc1	–	–	–	–	·	·
O=C(COc1ccc(-c2nnco2)cc1)Nc1cc([N+](=O)[O-])ccc1F	–	–	–	–	·	·
CC(C(=O)Nc1ccccc1Br)N1c2cccc3cccc(c23)S1(=O)=O (stereo unspecified)	–	–	–	–	·	·
COc1ccccc1N1CCN(C(=O)CN(C2CCCCC2)S(C)(=O)=O)CC1	–	–	–	47.0	–	–
COc1ccccc1P(=O)(Cc1ccccc1[N+](=O)[O-])c1ccccc1 (stereo unspecified)	–	–	–	–	·	·
CCOC(=O)C1CCCCN1Cc1cccc(F)c1 (stereo unspecified)	–	–	–	–	·	·
O=C(OCC(=O)N1CCN(S(=O)(=O)c2ccc(Cl)cc2)CC1)C1CCC1	–	–	–	–	·	·
Nc1nc(N)nc(-c2ccc(Cl)cc2)n1	–	–	–	–	·	·
CC(=O)COc1coc(CN2CCN(c3ccc(F)cc3)CC2)cc1=O	–	–	–	99.0	–	–
COc1ccc(Nc2cc(C)c3cc([N+](=O)[O-])ccc3n2)cc1	–	–	–	–	·	·
CN(CC(=O)Nc1ccc(Cl)c(C(F)(F)F)c1)C(=O)CCCc1nc2ccccc2c(=O)[nH]1	–	–	–	–	·	·
COc1ccccc1CNC(=O)c1cc(S(=O)(=O)N2CCOCC2)cn1C	–	·	–	–	·	·
Cc1cccc(C2CN(C)CCc3c2cc(O)c(O)c3Cl)c1 (stereo unspecified)	–	–	–	–	·	·
COc1cccc(/C=N/NC(=O)C[n+]2ccccc2)c1O	–	–	–	–	·	·
CCOC(=O)c1nonc1NC(C)=O	–	–	–	–	·	·
O=C(NC1=NCCS1)C1CCN(S(=O)(=O)c2cc([N+](=O)[O-])ccc2Cl)CC1	–	–	–	–	–	–
Cc1ccc(C(=O)N2CCN(S(=O)(=O)c3ccc(C(C)C)cc3)CC2)s1	–	–	–	–	·	·
CC(C)c1ccccc1NC(=O)CCc1nc2ccccc2s1	–	–	–	–	·	·
Cc1ccc(C(=O)Nc2cccc(C(=O)NCc3ccccc3)c2)o1	–	–	–	–	–	–
SMILES	Neddylation inh	HDAC3 inhib	Cardio protect	GRK2 inh	GRK2 inh confirm	FAM quench CP1	others
Cc1oc(-c2ccccc2)cc1C(=O)Nc1ccc2ccccc2c1	–	–	–	98.0	–	–
COc1ccc(/C=N/NC(=O)CCCCCNC(=O)c2ccccc2)cc1	–	–	–	–	·	·
Cc1ccc(SCc2c(C(=O)N/N=C/c3ccc4c(c3)OCO4)nnn2-c2nonc2N)cc1	–	–	–	51.0	–	–
COc1ccccc1NC(=O)N1CCC(c2nc3cc(C)c(C)cc3[nH]2)CC1	–	–	–	–	–	–
COc1ccc2c(c1)C(=O)N(c1ccccc1C)C(=O)C2(C)C	·	–	–	78.0	–	–
Cc1ccc(C(=O)Nc2cccc(Oc3ccccc3)c2)o1	–	–	–	–	·	·
CCN(C(=O)CN1CCc2ccccc21)c1c(N)n(Cc2ccccc2)c(=O)[nH]c1=O	–	–	–	–	–	–
Cc1cc(NC(=O)CSc2nnc3ccc(-c4ccc(F)cc4)nn23)no1	–	–	–	–	·	·
Cc1sc2nc(CN(Cc3ccccc3)C(=O)NC3CCCCC3)[nH]c(=O)c2c1C	–	–	–	–	–	–
COc1ccc(NC(=O)CN2C(=O)S/C(=C/c3cccn3-c3ccc(C(=O)O)cc3)C2=O)cc1	–	–	–	49.0	·	·
CSc1ncc(CNc2cc([N+](=O)[O-])ccc2C)c(N)n1	–	–	–	·	·	·
COc1ccccc1CNC(=O)c1cccc(NC(=O)c2ccccc2)c1	–	–	–	–	–	–
CCOc1ccc(NC(=O)CSc2ccc3nnc(-c4cccnc4)n3n2)cc1	–	–	–	41.0	·	·	GRK2 CP2=–;FAM quench SP=–
O=S(=O)(Nc1cc(Sc2cccc3cccnc23)c(O)c2ccccc12)c1ccc(F)cc1	·	–	·	42.0	–	–
COc1ccc(-c2cc(C(=O)N(C)CC(=O)Nc3cccc(F)c3)c3ccccc3n2)cc1OC	·	·	–	·	·	·
Cc1ccc(-c2csc3ncn(CC(=O)NCC(c4ccco4)N4CCCC4)c(=O)c23)cc1 (stereo unspecified)	–	–	–	78.0	–	–
COC(=O)c1ccc(Oc2ccc3nncn3n2)cc1	–	–	–	49.0	–	–
C/C=C(/C)C(=O)OC1c2c(ccc3ccc(=O)oc23)OC(C)(C)C1OC(=O)/C(C)=C\C (stereo unspecified)	–	–	–	70.0	–	–
O=C(CSc1cn(CCNC(=O)c2cccs2)c2ccccc12)NCC1CCCO1 (stereo unspecified)	–	–	–	–	·	·	GRK2 CP2=–;FAM quench SP=–
CCOc1ccc(C(C)=O)cc1COC(=O)c1cc([N+](=O)[O-])ccc1N1CCOCC1	–	–	–	–	·	·
C=CCNC(=O)c1ccc(C(=O)c2ccccc2)cc1	–	–	–	67.0	–	–
COc1ccc(-c2csc(NC(=O)CN3C(=O)C4CC=CCC4C3=O)n2)cc1OC (stereo unspecified)	–	–	–	–	·	·
COc1cc(NC(=O)COc2ccccc2C)ccc1NC(=O)c1ccco1	46	–	–	51	·	·	GRK2 CP2=–;FAM quench SP=–
CCOC(=O)C1CCN(S(=O)(=O)c2ccc3c(c2)CC(=O)N3C)CC1	–	–	–	–	·	·
CCOC(=O)c1cc2c(C)n(-c3ccc(N(C)C)cc3)c(C)c2cc(C(=O)OCC)c1=O	–	–	–	69.0	–	–
COc1ccc(S(N)(=O)=O)cc1C(N)=O	–	–	–	–	·	·
Cn1c(=O)c2c(nc(SCC(=O)NCc3ccc4c(c3)OCO4)n2Cc2ccccc2)n(C)c1=O	–	–	–	53.0	–	–
Cc1cc(Nc2ccccc2)c2c([N+](=O)[O-])cc(C)c(C)c2n1	–	–	–	–	·	·
COCCNC(=O)C1(C)CCCN(C(=O)c2cc(F)ccc2C)C1 (stereo unspecified)	–	·	–	·	·	·
